The source of these data is PubChem BioAssay (NCATS).

Values without a mark were called inactive. Records with an inconclusive call do not appear. Activity calls are given as the source filed them. Calls follow the shape of the dose curve; as a rule, active = well fitted curve in the direction sought with a large enough effect; inconclusive = small, poorly fitted or top-dose-only effect, or another doubt; inactive = no such curve, though single readings can be large; an effect the other way counts as inactive or inconclusive.

The target of assay [1] is Glutathione peroxidase 1 (Homo sapiens) (UniProt P07203). As to the kind of experiment: Primary qHTS Assay for Inhibitors of Recombinant Selenoprotein Glutathione Peroxidase 1 (GPX1) (AID 1845191). Also: nearly all actives have a fitted effect of over 65% in size. As to activity, negative = inhibition: % is scaled to controls: 0 for no effect and ±100 for the full control effect. The gist of the method:
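NADPH consumption tracked by fluorescence at 340/450 nm between t=0 and t=15 min, room temperature. Final mix: 10 nM GPX1, 100 nM glutathione reductase, 1 mM GSH, 0.5 mM NADPH, 0.5 mM cumene hydroperoxide, 0.01% BSA; 30 min compound–enzyme preincubation.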

Assay [2] deals with Phospholipid hydroperoxide glutathione peroxidase GPX4 (Homo sapiens) (UniProt P36969). As to the kind of experiment: Primary qHTS Assay for Inhibitors of Recombinant Selenoprotein Glutathione Peroxidase 4 (GPX4) (AID 1845192). Also: nearly all actives have a fitted effect of over 65% in size. As to activity change, negative = inhibition: series mostly up to about 50 µM; % is scaled to controls: 0 for no effect and ±100 for the full control effect. The gist of the method: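 NADPH consumption followed by fluorescence at 340/450 nm, t=0 and after 15 min at room temperature. Reaction started with cumene hydroperoxide (0.5 mM final) after 30 min compound–GPX4 preincubation; final 200 nM GPX4, 100 nM GR, 1 mM GSH, 0.5 mM NADPH.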

Assay [3] addresses Luciferin 4-monooxygenase (Photinus pyralis) (UniProt P08659). As to the kind of experiment: Primary firefly luciferase (FLuc) qHTS assay for identification of artifact compounds. (AID 1845220). Also: nearly all actives have a fitted effect of over 60% in size.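 As to activity change, negative = inhibition: series mostly up to about 54 µM; plate controls were DMSO vehicle for no effect and no enzyme for full effect.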 The gist of the method: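 FLuc 10 nM; luciferin 10 uM; ATP 10 uM; Tris-acetate pH 7.6, Mg-acetate 10 mM; 15 min RT preincubation; 5 min reaction; luminescence.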
The nature of assay [4]: Primary fluorescence-based thiol-reactive (MSTI) qHTS assay for identification of artifact compounds. (AID 1845221). Also: nearly all actives have a fitted effect of over 65% in size. Also: potency is read from the fitted curve at half-maximal effect.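 As to activity change, negative = thiol reactive: series mostly up to about 54 µM; thiol-reactive compounds lower the probe fluorescence signal.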 The gist of the method:
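In PBS pH 7.4 with 2% DMSO, each compound met 4 uM MSTI for one hour at ambient temperature, shielded from light, before fluorescence detection.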

For assay [5], the system named is Nanoluciferase (engineered Oplophorus gracilirostris luciferase). As to the kind of experiment: Primary Nanoluciferase (NLuc) qHTS assay for identification of artifact compounds. (AID 1845222).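 Also: NLuc secreted into diluted conditioned medium of S16 cells; series mostly up to about 54 µM; 0% = DMSO and -100% = no enzyme.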 The gist of the method:
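NLuc from S16 cell medium (1:55) plus test compounds, 15 min, room temperature. Luminescence after Nano-Glo (1:100) addition, 5 min.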

A short description of assay [6]: Primary redox qHTS assay for identification of artifact compounds. (AID 1845223).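 Also: 0% = DMSO and 100% = reference compound.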 The gist of the method:
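Redox-cycling detection via DTT (250 uM final) oxidation coupled to Amplex Red (25 uM)/HRP (250 mU/mL) in HBSS. 15 min preincubation plus 30 min after DTT, room temperature. Ex/Em 525/598 nm; 4-parameter Hill fit against DMSO and 10 uM DA3003.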

Sequence of Phospholipid hydroperoxide glutathione peroxidase GPX4 (Homo sapiens) (P36969 whole entry, looked up): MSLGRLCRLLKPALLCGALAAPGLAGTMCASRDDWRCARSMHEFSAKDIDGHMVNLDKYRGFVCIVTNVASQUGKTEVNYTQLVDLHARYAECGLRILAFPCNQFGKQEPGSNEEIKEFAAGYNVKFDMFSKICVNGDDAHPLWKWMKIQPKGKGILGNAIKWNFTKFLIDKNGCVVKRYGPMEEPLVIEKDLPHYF
Sequence of Glutathione peroxidase 1 (Homo sapiens) (P07203 whole entry, looked up): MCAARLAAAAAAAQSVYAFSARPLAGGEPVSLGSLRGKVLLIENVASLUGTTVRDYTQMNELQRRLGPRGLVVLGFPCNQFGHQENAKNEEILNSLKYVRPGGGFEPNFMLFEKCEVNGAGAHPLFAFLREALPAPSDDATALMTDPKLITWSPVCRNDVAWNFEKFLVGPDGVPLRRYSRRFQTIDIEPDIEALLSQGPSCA

Regarding `Cc1cc(-c2cnc(N)c3c(-c4ccc5scnc5c4)csc23)n(C)n1`, the Potency result in assay [1], in assay [2], in assay [3], in assay [4] and in assay [5] was “inactive” in each case.
Turning to `Cc1cc(N2CCN(C(=O)Oc3ccc(-c4ccccc4)cn3)CC2)c2ccccc2n1`, the Potency entry in assay [1], in assay [2], in assay [3], in assay [4], in assay [5] and in assay [6] was “inactive” each time.
`COc1ccc2c(c1O[C@H]1CCNC1)CCC2`: the Potency entry in assay [1], in assay [2], in assay [3], in assay [4] and in assay [5] was “inactive” throughout.
For `Cc1cc2c(cc1N1C(=O)c3cccc4c(CCCO)ccc(c34)C1=O)n(C)c(=O)n2C`, the Potency entry in assay [1], in assay [2], in assay [3], in assay [4] and in assay [5] was “inactive” in each case.
For `COc1c(C(C)C)c(O)c(O)c2c1C(OC)[C@H]1OC(=O)[C@@]23CCCC(C)(C)[C@H]13` (some centres undefined), the Potency entry in assay [1], in assay [2], in assay [3] and in assay [5] was “inactive” throughout. In assay [4], the Potency was 2930 nM (active).
Consider `O=C(NCC1CCN(Cc2cccc(Cl)c2)CC1)[C@@H]1CCCN(c2ncnc3c2nc2n3CCCC2)C1`, for which the Potency result in assay [1], in assay [2], in assay [3], in assay [4] and in assay [5] was “inactive” in each case.
Regarding `CNc1nc(NCc2ccc(NS(C)(=O)=O)cc2Cl)cc(-c2ccccn2)n1`, the Potency entry in assay [1], in assay [2], in assay [3], in assay [4] and in assay [5] was “inactive” in each case.
`C=C1CC2OC(=O)C(=C)C2C(OC(=O)/C(C)=C\C)CC2(C)OC1=CC2=O` (centres undefined): the Potency entry in assay [1], in assay [2], in assay [3], in assay [4] and in assay [5] was “inactive” in each case.
Turning to `CNCCN1CCC(c2cc(CN(C)C(=O)c3cccc(Oc4ccccc4)c3)ccn2)CC1`, the Potency result in assay [1], in assay [2], in assay [3], in assay [4] and in assay [5] was “inactive” throughout.
Turning to `CC(=O)N[C@H]1[C@H](O[C@H]2CC[C@@]3(C)C(CC[C@]4(C)C3CC=C3C5CC(C)(C)CC[C@]5(C(=O)O)C(O)C[C@]34C)C2(C)C)O[C@H](CO[C@@H]2O[C@H](C)[C@H](O)[C@H](O)[C@H]2O[C@@H]2OC[C@@H](O)[C@H](O)[C@H]2O)[C@@H](O)[C@@H]1O` (some centres undefined), the Potency entry in assay [1] and in assay [2] was “inactive” throughout. Further, the activity change, negative = inhibition in assay [3] was -2.09% [at 11.6 µM]. In assay [4], the activity change, negative = thiol reactive is 111% [at 11.5 µM]. The activity, negative = inhibition in assay [5] is 3.71% [at 11.6 µM].
Take `C[C@]12CC[C@@H]3c4ccc(O)c(O)c4CC[C@H]3[C@@H]1CCC2=O`: the Potency entry in assay [1], in assay [2], in assay [3] and in assay [5] was “inactive” throughout. Further, in assay [4], the Potency was 947 nM (active).
For `CCNC(=O)C#Cc1ccc2c(C(=Nc3ccc(CN(C)C)cc3)c3ccccc3)c(O)[nH]c2c1`, the Potency result in assay [1], in assay [2], in assay [3], in assay [4] and in assay [5] was “inactive” throughout.
On to `O=C(c1ccccc1)c1c(O)cc(O)cc1O[C@@H]1O[C@H](CO)[C@@H](O)[C@H](O)[C@H]1O`, for which the Potency result in assay [1], in assay [2], in assay [3] and in assay [5] was “inactive” each time. Also, the Potency in assay [4] is 13100 nM (active).
Consider `COc1ccc(C#Cc2ccc(C(=O)N3CCC[C@@H](CO)C3)cc2)cc1`, for which the Potency entry in assay [1], in assay [2], in assay [3], in assay [4] and in assay [5] was “inactive” throughout.
Turning to `COc1cc2c(cc1NS(=O)(=O)c1ccc(Br)cc1C)n(C)c(=O)n2C`, the Potency entry in assay [1], in assay [2], in assay [3], in assay [4] and in assay [5] was “inactive” in each case.
For the compound `O=c1[nH]c2cccc(N3CCN(Cc4ccc(-c5ccccc5)cc4)CC3)c2o1`, the Potency result in assay [1], in assay [2], in assay [3], in assay [4] and in assay [5] was “inactive” in each case.
As to `CCN(Cc1ccccc1)C(=O)Cn1c(=O)n(C)c2cnc(-c3ccccc3)nc21`, the Potency entry in assay [1], in assay [2], in assay [3], in assay [4] and in assay [5] was “inactive” in each case.
As to `CN1CCN(c2ccc(OC(F)(F)F)c(Nc3ncc4c(n3)-c3c(c(C(N)=O)nn3CCO)CC4)c2)CC1`, the Potency entry in assay [1], in assay [2], in assay [3], in assay [4] and in assay [5] was “inactive” in each case.
For `Cc1c[nH]c2ncnc(N3CCC(CN)(C(=O)Nc4cccc(OC(=O)N(C)C)c4)CC3)c12`, the Potency result in assay [1], in assay [2], in assay [3], in assay [4] and in assay [5] was “inactive” each time.
Take `COc1ccc(C(=O)Nc2c(Cl)cncc2Cl)cc1OC1CCCC1`: the Potency result in assay [1], in assay [2], in assay [3], in assay [4], in assay [5] and in assay [6] was “inactive” in each case.
For the compound `C=C1C(OC2OC(CO)C(O)C(O)C2O)CC2C(C)(C)C(O)CCC2(C)C1CC/C(C)=C\COC(=O)CC(=O)O` (centres undefined), the Potency result in assay [1], in assay [2], in assay [3], in assay [4] and in assay [5] was “inactive” in each case.
`C=C1CC2OC(=O)C(COC)C2C(OC(=O)/C(C)=C\C)CC2(C)OC1=CC2=O` (centres undefined): the Potency entry in assay [1], in assay [2], in assay [3], in assay [4] and in assay [5] was “inactive” in each case.
Take `Cn1nc(C(C)(C)C)cc1C(=O)N[C@@H](Cc1cccc(Cl)c1)C(=O)NCC#N`: the Potency result in assay [1], in assay [2], in assay [3], in assay [4] and in assay [5] was “inactive” each time.
With `COc1cc(Br)c(S(=O)(=O)Nc2ccc(Cl)c(O[C@@H]3CCN(C)C3)c2)cc1OC`, the Potency entry in assay [1], in assay [2], in assay [3], in assay [4] and in assay [5] was “inactive” throughout.
For `CCc1cc(C(N)=O)ccc1-n1nc(C(C)C)c2c(-n3cnc(-c4cnn(C)c4)c3)ccnc21`, the Potency entry in assay [1], in assay [2], in assay [3], in assay [4] and in assay [5] was “inactive” throughout.
Turning to `O=S(=O)(NCc1ccccn1)c1ccc(Br)c2ccccc12`, the Potency result in assay [1], in assay [2], in assay [3], in assay [4], in assay [5] and in assay [6] was “inactive” each time.
Consider `CC(C)(C)[C@H](NC(=O)c1ccc(N)c(Cl)c1)C(=O)N1CCC[C@H]1C(=O)N[C@H](C#N)CC(=O)O`, for which the Potency result in assay [1], in assay [2], in assay [3], in assay [4], in assay [5] and in assay [6] was “inactive” throughout.
On to `CCN1CCC[C@@H]1CNC(=O)c1ccc2c(c1)NC(=O)c1cccc(C)c1S2`, for which the Potency entry in assay [1], in assay [2], in assay [3], in assay [4], in assay [5] and in assay [6] was “inactive” in each case.
`CCCCCCCCn1cc(CN(CC)CC)c2cc(-c3cnc(N)nc3)ccc21`: the Potency result in assay [1], in assay [2], in assay [3], in assay [4], in assay [5] and in assay [6] was “inactive” throughout.
Regarding `Cc1cc2sc(NC(=O)Cc3ccccc3)nc2cc1Cl`, the Potency entry in assay [1], in assay [2], in assay [3], in assay [4], in assay [5] and in assay [6] was “inactive” each time.
Consider `CC(C)(CO)c1cc2cc(NC(=O)C3(c4ccc5c(c4)OC(F)(F)O5)CC3)c(F)cc2n1CC(O)CO` (centres undefined), for which the Potency entry in assay [1], in assay [2], in assay [3], in assay [4], in assay [5] and in assay [6] was “inactive” each time.
`Clc1ccc(Nc2nc3ccccc3c3nc(C4CCCCC4)[nH]c23)cc1Cl`: the Potency entry in assay [1], in assay [2], in assay [3], in assay [4], in assay [5] and in assay [6] was “inactive” each time.
